USP1 inh: inhibitors of human USP1/UAF1 deubiquitinase; Potency, µM (highest dose often 57.1 µM), hits mostly inhibitors; 390,000 compounds, 0.23% hits; O94782; recombinant USP1/UAF1, Ub-Rhodamine cleavage fluorescence; also: nearly all actives have a fitted effect of over 60% in size
Target sequence (O94782 whole entry, looked up): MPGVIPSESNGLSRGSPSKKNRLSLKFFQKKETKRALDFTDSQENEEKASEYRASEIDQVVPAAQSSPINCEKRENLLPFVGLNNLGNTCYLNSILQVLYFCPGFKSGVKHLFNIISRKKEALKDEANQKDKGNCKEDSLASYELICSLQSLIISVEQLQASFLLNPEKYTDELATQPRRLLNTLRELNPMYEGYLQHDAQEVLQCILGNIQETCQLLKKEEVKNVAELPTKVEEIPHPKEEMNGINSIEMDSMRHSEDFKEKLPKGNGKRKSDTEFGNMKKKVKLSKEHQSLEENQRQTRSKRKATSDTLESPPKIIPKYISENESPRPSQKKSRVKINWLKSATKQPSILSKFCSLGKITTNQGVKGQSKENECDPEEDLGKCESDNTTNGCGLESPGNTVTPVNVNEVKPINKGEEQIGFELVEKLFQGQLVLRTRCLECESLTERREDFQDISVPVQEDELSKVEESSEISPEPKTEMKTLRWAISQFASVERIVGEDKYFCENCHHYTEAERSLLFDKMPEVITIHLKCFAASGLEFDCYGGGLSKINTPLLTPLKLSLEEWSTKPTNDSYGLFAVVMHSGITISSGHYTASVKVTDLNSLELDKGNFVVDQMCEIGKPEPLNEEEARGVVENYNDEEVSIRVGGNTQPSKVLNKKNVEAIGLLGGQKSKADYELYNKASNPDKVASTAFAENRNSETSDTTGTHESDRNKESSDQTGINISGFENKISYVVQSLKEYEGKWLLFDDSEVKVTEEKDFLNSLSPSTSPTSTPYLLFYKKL
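In this screen, compounds sit with the deubiquitinase complex (1nM) for 15 min at room temperature before Ub-Rho is added at 150nM final. Fluorescence rise is then followed for 6 reads every 60 seconds.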
PI5P4K alpha inh: PI5P4K alpha (human) kinase inhibition; P48426; PI5P4Kalpha enzyme, ADP-Glo luminescence, 60 min; stronger effect = lower value; max response, %; 330,000 compounds, 1.2% hits; active = max response of -50% or lower; inconclusive = between -30% and -50%; inactive = -30% or higher; also: value at the top dose of about 77 µM
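Compounds were pin-transferred onto PI5P4Kalpha and substrate in HEPES pH 7.4 buffer with EGTA, CHAPS and 5% DMSO. ATP (5 microM final) started the reaction, which ran 60 minutes at room temperature before ADP-Glo detection.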
PLK1 PBD inh: inhibitors of human PLK1 polo-box domain binding | P53350 | Plk1 PBD binding of FITC phosphopeptide, fluorescence polarization | Potency, µM, most hits filed as inhibitors | 360,000 compounds, 2.8% hits; also: series mostly up to about 57 µM; nearly all actives have a fitted effect of over 65% in size
WRN inhibitor: blocks human WRN helicase. Potency, µM (doses to about 114 µM), most hits filed as inhibitors. WRN helicase unwinding, fluorescent forked duplex, kinetic. Q14191. AID 651768. 360,000 compounds, 0.46% hits; also: nearly all actives have a fitted effect of over 55% in size
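Enzyme (20 nM final) and test compound sit together 15 min at room temperature before substrate addition. Substrate is a single-forked duplex oligonucleotide (100 nM) labelled with fluorophore and quencher, with 2 mM ATP; helicase unwinding raises red fluorescence, read kinetically.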
USP2a block: USP2a (human) protease inhibition; 330,000 compounds, 0.01% hits; O75604; USP2 core, Ub-CHOP2 coupled fluorogenic reporter, 485/531; Potency, µM (titrated, usually from 38.3 µM), most hits filed as inhibitors
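Deubiquitinase activity read as fluorescence (485/531 nm) after Ub-CHOP2 cleavage activates the enterokinase reporter on its substrate; USP2 core 10nM, Ub-CHOP2 and substrate 25nM each, 30min compound preincubation then 60min RT; data normalized to NEM, curves fitted.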
Hits are given with their value; n = inactive; u = inconclusive; x = no result given; [ ] = remark or other dose. Hits are enriched below; roughly 3.3% of the tested compounds scored in any of these assays. Unless noted, calls follow the shape of the dose curve; as a rule, active = well fitted curve in the direction sought with a large enough effect; inconclusive = small, poorly fitted or top-dose-only effect, or another doubt; inactive = no such curve, though single readings can be large; an effect the other way counts as inactive or inconclusive.

SMILES | USP1 inh | PI5P4K alpha inh | PLK1 PBD inh | WRN inhibitor | USP2a block
Cc1cc(OCC(=O)N2CCc3ccccc3C2)c(C)cc1Br | n | n | 19µM | u | n
O=C1c2cc(Br)ccc2N(Cc2ccc(Br)cc2)S(=O)(=O)C1c1cc(Cl)c(Cl)cc1[N+](=O)[O-] (centres undefined) | u | -61 | 21µM | u | n
CN(c1ccc(C(=O)N2CCN(c3ccc(F)cc3)CC2)cc1)S(C)(=O)=O | n | u | 3.4µM | n | n
CCS(=O)(=O)C1=NN2C(=N)/C(=C\c3ccc(OC(=O)c4ccco4)c(Br)c3)C(=O)N=C2S1 | x | x | x | x | n
CC(=C\c1ccccc1)/C=C1/SC(=O)N(CCCC(=O)Nc2ccc(C(=O)O)cc2)C1=O | n | n | n | n | n
O=c1oc(-c2ccccc2)cc(Cl)c1Cl | n | n | 11µM | n | n
CCN(CC)c1ccc(NC(=O)c2ccccc2)cc1S(=O)(=O)Nc1ccccc1OC | n | u | 1.89µM | n | n
COc1ccc(C2Nc3ccccc3NC3=C2C(=O)CC(C)(C)C3)cc1O (centres undefined) | n | n | 3.77µM | n | n
COc1cc([N+](=O)[O-])ccc1NC(=S)Nn1cnnc1 | n | n | 9.5µM | n | n
COc1ccc(C(=S)N2CCOCC2)cc1OC(=O)c1ccccc1Cl | n | n | 19µM | n | n
Cc1ccc(N2C(=O)C3CCCN3C2=S)c(C)c1 (centres undefined) | n | n | u | n | n
COc1ccccc1N1CCN(C(CNC(=O)C(=O)NCCCN(C)C)c2cccnc2)CC1 (centres undefined) | n | x | x | x | x
C=CCC(C)(NCc1ccccc1)c1ccccc1 (centres undefined) | n | n | 21µM | n | n
CCCc1cc(N2CCN(c3cc(Cl)ccc3C)CC2)n2cnnc2n1 | n | x | x | x | x
CCOc1cc(-c2nc(-c3ccc(-c4ccc(C)cc4)nc3OC)no2)cc(OCC)c1OCC | n | x | x | x | x
COc1ccc(CNC(=O)C(=O)NCC2CCCO2)cc1 (centres undefined) | n | u | 3µM | n | n
Cc1ccccc1NC(=O)COC(=O)CCc1ccccc1 | n | n | 5.97µM | n | n
CCC/C(O)=C1\C(=O)CC(C)(C)CC1=Nc1ccccc1O | n | u | 13µM | n | n
COC(=O)/C=C1\SC(N2CCOCC2)=C(c2ccc(OC)cc2)C1=O | n | n | 15µM | n | n
CC(/C=C1\SC(=S)N(CCCC(=O)Nc2ccc(C(=O)O)c(O)c2)C1=O)=C\c1ccccc1 | n | u | 27µM | n | n
C#CCOCCOCCOCCNc1nc(N2CCN(C(=O)[C@H](Cc3cc4ccccc4[nH]3)n3cc([C@@H](N)Cc4ccc(O)cc4)nn3)CC2)nc(N2CCN(C(=O)[C@H](Cc3cc4ccccc4[nH]3)n3cc([C@@H](N)CC(C)C)nn3)CC2)n1 | n | u | n | n | n
COc1ccccc1S(=O)(=O)Cc1ccc(C(=O)N2CCN(c3ccccn3)CC2)o1 | n | n | 27µM | n | n
Cc1ccc(NC(=O)C2CC(=O)Nc3ncnn32)cc1Cl (centres undefined) | n | n | 26.7µM | n | n
CC(C)Oc1ccc(C(=O)N(Cc2ccco2)c2ccccn2)cc1 | n | x | x | x | x
CC(=O)NC1C(OCc2ccccc2)OC(CO)C(OC(C)=O)C1OC(C)=O (centres undefined) | n | n | n | n | n
SMILES | USP1 inh | PI5P4K alpha inh | PLK1 PBD inh | WRN inhibitor | USP2a block
CCOc1ccc(/C=C2/SC(=S)N(C(C(=O)O)c3ccccc3)C2=O)cc1OCC (centres undefined) | n | n | u | n | n
O=C(O)c1cccc(-n2cccc2/C=C2/SC(=O)N(CC(=O)N3CCCC3)C2=O)c1 | n | n | u | 56µM | n
CCn1nc(-c2ccccc2)c2nc3ccccc3nc21 | n | n | u | n | u
Cc1nc2ccc(NC(=O)c3cc([N+](=O)[O-])cc([N+](=O)[O-])c3Cl)cc2s1 | n | n | 2.7µM | 10µM | n
CC(=O)OCCn1c2nc(=O)[nH]c(=O)c-2nc2cc(C)c(C)cc21 | 28µM | n | 0.84µM | n | u
C=CCn1c(SCC(=O)NC(=O)NCc2ccco2)nc2sc(CC)cc2c1=O | n | -50.2 | n | n[11.6 µM] | n
CCOc1ccccc1NC(=O)CN1C(=O)COc2ccc(S(=O)(=O)N3CCOCC3)cc21 | n | n | 5.32µM | n | n
COc1ccc(-n2c(=O)c3c(c4cc(OC)ccc4n3C)n(Cc3c(F)cccc3Cl)c2=O)cc1 | n | x | x | x | x
C=CCn1c(SCC(=O)c2ccc(CNC(C)=O)o2)nc2scc(C3CC3)c2c1=O | n | -56.0 | 29.9µM | u | n
COc1ccc(CNC(=O)c2ccc(CNS(=O)(=O)c3ccc(OC)cc3)cc2)cc1 | n | x | x | x | x
O=C(CSc1nnc(SCC(=O)c2ccco2)s1)c1ccco1 | n | -61.9 | 16.8µM | u | n
CCN(c1ccccc1)c1nc(C#N)nc(N(CC)c2ccccc2)n1 | n | n | 21µM | n | n
O=C(Nc1cccnc1)c1cc(-c2cccc(Cl)c2)on1 | n | n | 24µM | n | n
COc1cc(NC(=O)CCNS(=O)(=O)c2ccc3c(c2)CCN3C(=O)C2CC2)cc(OC)c1 | n | x | x | x | x
CCOC(=O)/C(C#N)=C/c1cn(CCC(=O)O)nc1-c1ccc(Cl)cc1 | n | n | n | n | n
Cc1cc2cc(CCNS(=O)(=O)c3ccc(Br)cc3)c(=O)[nH]c2cc1C | n | x | x | x | x
O=Nc1nc2ncccn2c1-c1ccccc1 | n | n | 7.52µM | u | x
CCc1ccc(-n2nc(C)c3c(C)cc(=O)n(CC(=O)NCc4ccc(C)cc4)c32)cc1 | n | x | x | x | x
CCC1(C)N=C(c2ccc3c(c2)OCO3)CC(c2ccccc2O)N1 (centres undefined) | n | x | 27µM | n | n
CCOC(=O)/C(C#N)=C/c1cn(CCC(=O)O)nc1-c1ccccc1 | n | n | 30µM | n | n
O=C(CCl)Nc1cccc2ncccc12 | n | n | n | n | n
CC1(C)CC(=O)c2cc(-c3nc(-c4ccc(Cl)cc4)cs3)c(=O)n(-c3cccc(F)c3)c2C1 | n | x | x | x | x
CCOc1ccc(NC(=O)CN2C(=O)COc3ccc(S(=O)(=O)N4CCCCC4)cc32)cc1 | n | n | 26.7µM | n | n
Cc1nn(-c2ccccc2)c2nc(C3CC3)cc(C(=O)Nc3ccc(F)cc3)c12 | n | x | x | x | x
COc1ccc(OC)c(S(=O)(=O)NCCc2sc(-c3cccnc3)nc2C)c1 | n | x | x | x | x
Cc1ccc(-c2nn(-c3cccc([N+](=O)[O-])c3)c3c2cnc2ccc(F)cc23)cc1 | n | x | x | x | x
O=C(O)c1cccc(N/N=C(\N=Nc2ccccc2)c2ccccc2)c1 | n | n | u | n | n
Cc1nc2c(nc1C)C(=O)c1ccccc1C2=O | u | n | n | n | x
CCOc1cc(/C=N/Nc2nncc(-c3ccccc3)n2)ccc1O | n | n | 15µM | n | n
CCOC(=O)CNC(=O)N1CCc2cc(S(=O)(=O)N3CCC(C)CC3)ccc21 | n | x | x | x | x

Compound activity: PubChem, National Center for Advancing Translational Sciences (NCATS)
